Consider 54 sequences from publication PMC7819943, “Rice protein-binding microarrays: a tool to detect cis-acting elements near promoter regions in rice”.

The full ranking holds about 68,000 sequences; the median of “fluorescence intensity (a.u.)” is about 9,100, and the highest 2% start at about 16,000. The full list was thinned out, with the highest values kept by preference.

Sequence of OsWRKY34 (Q0JBA9 entry or part of it): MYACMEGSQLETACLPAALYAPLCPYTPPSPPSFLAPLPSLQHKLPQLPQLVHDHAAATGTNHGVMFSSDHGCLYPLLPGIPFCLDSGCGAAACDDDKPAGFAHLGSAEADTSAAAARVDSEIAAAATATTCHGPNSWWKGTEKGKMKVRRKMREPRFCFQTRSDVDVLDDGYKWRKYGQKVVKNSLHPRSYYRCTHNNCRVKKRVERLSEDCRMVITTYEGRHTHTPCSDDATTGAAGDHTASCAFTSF

This assay addresses OsWRKY34 (Oryza sativa, UniProt Q0JBA9 1-250). In words: protein-binding microarray (RPBM); PBS, 2% BSA, 51.3 ng/ul salmon testes DNA, 50 uM zinc acetate, 200 nM TF, 25 C, 1 h; high values mean tight binding. The note with it: protein: recombinant; tags: N-terminal polyhistidine and DsRed monomer fusion (pET32a); label: CyDye5-dUTP incorporated in the synthesized complementary strand; 3' TTTTT single-stranded linker to array surface; dsDNA, one strand shown. Put shortly: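 Transcription factors were each fused at the N-terminus to a polyhistidine tag plus DsRed and expressed in E. coli BL21-CodonPlus before Ni–NTA purification. Binding to a double-stranded custom Agilent array was carried out with 200 nM protein at 25 °C for 1 h in PBS, 2% BSA, salmon testes DNA and 50 µM zinc acetate. The binding signal is per-feature fluorescence intensity, in arbitrary units, on an Axon 4000B scanner.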
On to “AGTTTGTTTTTTTTCTGTCCTTGACATGGCCATTTTGTTACGGAGTCACCTAGTGCAG”, for which the binding signal was 9920 fluorescence intensity (a.u.). To “TCTTTTACACTTCATTTATTTTTTCATGCACCAAGGCTTACGGAGTCACCTAGTGCAG” belongs 9810 fluorescence intensity (a.u.); to “TCTCCTCTTCTTTTTCTTCCTTCCTTTTACTCGCTCGCTCCGGAGTCACCTAGTGCAG”, 9930 fluorescence intensity (a.u.).

On to “CGGAGGCGAGTGGGTGGGTGGTGGTCCAGTGCGGTGGTGCCGGAGTCACCTAGTGCAG”, for which the binding signal is 9800 fluorescence intensity (a.u.). Take “CACCAAGCATGTCCATGACCTTGCACTCTTGGCTCACTCGCGGAGTCACCTAGTGCAG”: the binding signal is 8030 fluorescence intensity (a.u.). Consider “TTTGTCAATTGATGTATACATATGTGCTTTGTGTTCCTACCGGAGTCACCTAGTGCAG”, for which the binding signal is 11100 fluorescence intensity (a.u.). For “ACGTGGAGTCACGTGACTGGGCCGTGCCACTTTTTTTTATCGGAGTCACCTAGTGCAG” the value was 9360 fluorescence intensity (a.u.). For “GGTGTTGGGTGTTTGTTCGTTGGTTCCGCTGCTGCTGTTGCGGAGTCACCTAGTGCAG” the value was 8180 fluorescence intensity (a.u.).

With “CGCGAGACAATCTAGCCGTTCTTCATTTTTTTCGCTTTCCCGGAGTCACCTAGTGCAG”, the binding signal was 9240 fluorescence intensity (a.u.). For “TTGAATTTTCAGTTTTCTTGTGCGTGTTTCCTTGTCATTTCGGAGTCACCTAGTGCAG” the value was 9140 fluorescence intensity (a.u.); for “CACGAAGCCAGTCTAACCGCCATGTGTGGGCTTGTTTGACCGGAGTCACCTAGTGCAG”, 8700 fluorescence intensity (a.u.); for “CGATGACAAGTTGACGCACCTTGGGTGTACTTTTTCCTTCCGGAGTCACCTAGTGCAG”, 8280 fluorescence intensity (a.u.). In the case of “CCATTAGTAAGTTCTCTCGTGGCCCAATACTCTCTTGATGCGGAGTCACCTAGTGCAG”, the binding signal is 8840 fluorescence intensity (a.u.).

With “GTCCCGGGCACCGACCACGATCCGTTCCCGCCACACAAACCGGAGTCACCTAGTGCAG”, the binding signal is 8080 fluorescence intensity (a.u.). Regarding “CAAATTAGATGTTATTTTGACTTTTTTTTACAATATTTGACGGAGTCACCTAGTGCAG”, the binding signal is 10600 fluorescence intensity (a.u.).

As for “CATACTGTTCCACTCGCCCTCGTTTTCTCCGCCACCGAGCCGGAGTCACCTAGTGCAG”, the binding signal is 8450 fluorescence intensity (a.u.).

Turning to “GGAGGTGGGAGTGGGCAGTGGCTCGGCTCGTCGTCCTGGGCGGAGTCACCTAGTGCAG”, the binding signal was 8780 fluorescence intensity (a.u.).

“TTTCTGTTTAACGTCAACCCGGCTGTTTTCGCCCGGTCAACGGAGTCACCTAGTGCAG”: the binding signal was 9040 fluorescence intensity (a.u.).

Consider “CGTCGTTGACTTTTTTAAACATATTTGACCGTTCGTCTTACGGAGTCACCTAGTGCAG”, for which the binding signal was 17100 fluorescence intensity (a.u.). For “TGATACCGTTGACTTTTCACATAACTTGGTCGTTCGTTTTCGGAGTCACCTAGTGCAG”, the binding signal is 34100 fluorescence intensity (a.u.). With “GACACATCTTAGTTTCATGAATTTGCACAAGAATTGCATGCGGAGTCACCTAGTGCAG”, the binding signal was 10800 fluorescence intensity (a.u.). To “GCTTGGGGTGGAATCGCGTGGACAGCGTGGGCCTCAGTCACGGAGTCACCTAGTGCAG” belongs 12000 fluorescence intensity (a.u.). With “GGCGGATTTCGGTTTCTTCGTGTGTTTGTTGGTTGCGTTGCGGAGTCACCTAGTGCAG”, the binding signal was 12700 fluorescence intensity (a.u.). To “GTTTTGACTTTTTTTTCTAATAAAATTTCTTTTATGTTTGCGGAGTCACCTAGTGCAG” belongs 18600 fluorescence intensity (a.u.). Turning to “GATGTACTGAACTGTTTTTTTTTTCGTTTTTAATTTCTAGCGGAGTCACCTAGTGCAG”, the binding signal is 8550 fluorescence intensity (a.u.). Take “CCGCTCTCCTACTGCTCGGCCAACCAGTCATGCACACATACGGAGTCACCTAGTGCAG”: the binding signal was 8790 fluorescence intensity (a.u.). For “AAATTCAAACTAGTTTCTACATAGCCTCTTTTCTCTATTTCGGAGTCACCTAGTGCAG”, the binding signal was 10900 fluorescence intensity (a.u.). For “GGTTATTTATTTTTATTGGTTTCCCCATTACTGTTGACAGCGGAGTCACCTAGTGCAG” the value was 8360 fluorescence intensity (a.u.); for “CTCCGCCTCGCGCCGTTGTCGCCGTCGCCTCGCGCCGCCACGGAGTCACCTAGTGCAG”, 10100 fluorescence intensity (a.u.); for “ATATACATAAGCTTCTCGTGCACACACAAACTAACATAAACGGAGTCACCTAGTGCAG”, 8610 fluorescence intensity (a.u.). In the case of “TTGCTTTTGTGTTCGGTTTTTCTATTTTTTCTATTTTCTTCGGAGTCACCTAGTGCAG”, the binding signal was 13700 fluorescence intensity (a.u.). On to “GTTCCAAAATTTTTCTTTAAACTTCCAACATTTTCATCACCGGAGTCACCTAGTGCAG”, for which the binding signal is 9190 fluorescence intensity (a.u.).

Consider “CTCGACCACACATATATGTTCGATACATTCCATATCTTCCCGGAGTCACCTAGTGCAG”, for which the binding signal is 10700 fluorescence intensity (a.u.). For “TACCTCATTCCCTAAATGTTTGACGCCGTTGACTTTTTTACGGAGTCACCTAGTGCAG” the value was 17500 fluorescence intensity (a.u.). For “TACTCCTTATATTCCTTCATTTTTCAGCCTCGATCAGCTCCGGAGTCACCTAGTGCAG” the value was 8130 fluorescence intensity (a.u.). To “TATATTGCTCTTAATTTATTTGTGTTACTTTTTATGTGTTCGGAGTCACCTAGTGCAG” belongs 8330 fluorescence intensity (a.u.); to “CCATTCCGCCCACTAGCTTTCTCTCTCTATTTTCTTTTTCCGGAGTCACCTAGTGCAG”, 16800 fluorescence intensity (a.u.); to “AAATGTTTGACGCCGTTGACTTTTTTAAACATGTTTGACCCGGAGTCACCTAGTGCAG”, 33600 fluorescence intensity (a.u.). For “CGAAATGTTTGACGTCGTTGACTTTTTAGCACATGTTTAACGGAGTCACCTAGTGCAG”, the binding signal was 22800 fluorescence intensity (a.u.). For “CCCTTTACTTGATTTTCTGCTGGTTGGTTTATCTTTTATTCGGAGTCACCTAGTGCAG” the value was 19600 fluorescence intensity (a.u.); for “CCGTTGACTTTTTAGTACATGTTTAACCGTTCGTCTTATTCGGAGTCACCTAGTGCAG”, 38600 fluorescence intensity (a.u.). In the case of “CGTTGACTCCATCTCTTTAACATATTTTAGGAGCATGCTTCGGAGTCACCTAGTGCAG”, the binding signal was 8610 fluorescence intensity (a.u.). For “CGTATACCTCGGAGAAGTTCTCATCCGCTGACGTGTCCCGCGGAGTCACCTAGTGCAG” the value was 19600 fluorescence intensity (a.u.); for “GTGGAATCGTTCGTTCTTGACTTCACCTACCAAGATTTGCCGGAGTCACCTAGTGCAG”, 8640 fluorescence intensity (a.u.). “CGATCCCACCGACTCCCGGCCACCTCTGCTTCCCCGGCGACGGAGTCACCTAGTGCAG”: the binding signal was 9140 fluorescence intensity (a.u.). To “GTTAACTTTTTAGCACATGTTTGACCGTTCGTCTTATTCACGGAGTCACCTAGTGCAG” belongs 12600 fluorescence intensity (a.u.). Take “AATTTATAACCGTGACCTGCTGCCATATGCTAACCGTTTACGGAGTCACCTAGTGCAG”: the binding signal was 8260 fluorescence intensity (a.u.).

On to “GAGGCGGGTGATAGCGCGGTGGGGCGGTGGCGGCGGTGGACGGAGTCACCTAGTGCAG”, for which the binding signal is 13000 fluorescence intensity (a.u.). Consider “GCCGGAGTCCATCGCCCTACATTGCCCACCAACCGCACGCCGGAGTCACCTAGTGCAG”, for which the binding signal is 10200 fluorescence intensity (a.u.).

Take “GCCTTCACAAAATCACAAGCGAATGATTTTACTGCCTTGCCGGAGTCACCTAGTGCAG”: the binding signal is 9190 fluorescence intensity (a.u.). Turning to “TACTCCCTCCGTATTTTAATGTATGACGCCGTTGACTTTTCGGAGTCACCTAGTGCAG”, the binding signal was 13900 fluorescence intensity (a.u.). To “AGCTCGTGTGGTGTATGTTGTTGTGTGCTGCTAGCTAGCTCGGAGTCACCTAGTGCAG” belongs 10200 fluorescence intensity (a.u.); to “AAGAGGGCGCGGGTGGCGGGGATGGGCGAGGGGAAGGCGGCGGAGTCACCTAGTGCAG”, 17700 fluorescence intensity (a.u.).

Consider “TTCACTTTCACCTCGCCGTCTTGGTTGTCTTGCCGTCTTTCGGAGTCACCTAGTGCAG”, for which the binding signal is 20200 fluorescence intensity (a.u.).
